The whole screen tested about 200,000 compounds, of which about 700 (0.35%) were called active.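 How the source made its calls: active means inhibition above a set limit, the mean inhibition across all tested compounds plus 3 SD (cut at about 34% in these data); inactive means the rest.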 Many of the other results were omitted from the sample, so actives are more common in it than they were.
experiment: blockers of IFN-gamma driven STAT1 reporter – cell-based, HTS, luciferase reporter, primary screen (AID 920); settings: NIH 3T3 STAT1-luciferase reporter, luminescence, at 5.5 µM, stronger effect = higher value;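 further: 0% = IFN-gamma with DMSO and 100% = IFN-gamma with 300 µM nifuroxazide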

inhibition, inactive:
S=C(NCCc1ccccc1)N1CCn2cccc2C1c1ccncc1 (configuration not stated) 21.8%
Cc1ccc2[nH]cc(CCNC(=O)c3ccc([N+](=O)[O-])cc3)c2c1 -1.14%
CCCOc1cc(C)c(S(=O)(=O)n2nnc3ccccc32)cc1C -0.4%
COc1ccc2nc(Nc3nc4cc5c(cc4s3)OCCO5)sc2c1 -15.9%
Nc1ncc(-c2cc3ccccc3oc2=O)s1 -72.7%
CCN(CC)S(=O)(=O)c1ccc(NC(=O)c2cccnc2Cl)c(NC(=O)c2cccnc2Cl)c1 10.8%
CN(CC(=O)Nc1cccc(F)c1)CC(=O)Nc1cccc([N+](=O)[O-])c1 9.08%
Cc1cc(C2=NNC(=Nc3ccc(S(=O)(=O)N4CCOCC4)cc3)SC2)c(C)n1CC1CCCO1 (configuration not stated) -1.28%
CCCN1C(=O)C(Cc2nc3ccccc3c(=O)n2-c2ccccc2)c2cc(C)ccc21 (configuration not stated) 6.11%
COc1ccc2c(CC(=O)OCC(=O)Nc3ccccc3[N+](=O)[O-])coc2c1 0.3%
CCOC(=O)C1(Cc2ccc(Cl)cc2)CCN(C(=O)C2=NNC(=O)CC2)CC1 2.27%
C=CCN1C(=O)C(Cc2ccc(OCC)cc2)SC1=Nc1ccc(C(=O)O)cc1 (configuration not stated) 11.1%
CC(=O)N1N=C(c2ccccc2)OC1c1cccnc1 (configuration not stated) -12.4%
NC(=O)C1CCN(Cc2nc3c(Br)cc(Br)cc3c(=O)[nH]2)CC1 3.52%
Cc1noc(C)c1COc1cccc(C(=O)Nc2cccnc2)c1 2.53%
Cc1cc(C)n(CCNC(=O)CC2C(=O)NCCN2Cc2ccc(C)o2)n1 (configuration not stated) 4.76%
O=C1C2C3C=CC(C4CC34)C2C(=O)N1c1nccs1 (configuration not stated) 3.92%
CC1c2nc3ccccc3n2C(CC(=O)NCCCN2CCOCC2)C(=O)N1Cc1ccccc1 (configuration not stated) 6.33%

inhibition, active:
O=C(O)c1ccc(N/N=C/c2ccc3ncccc3c2)cc1 37.4%
CC[C@H]1CN2CCc3cc(OC)c(OC)cc3[C@@H]2C[C@@H]1C[C@H]1NCCc2cc(OC)c(OC)cc21 71.5%
O=c1oc2ccccc2cc1-c1cn(-c2ccccc2)c(=S)[nH]1 76.9%
Cn1c(=O)n(C)c2cc(C(=O)Nc3ccc4c(c3)OCO4)ccc21 35.6%
